Measured values reported in PubChem BioAssay (EPA / NIEHS).
Calls of active or inactive are those of the source. How the source made its calls: active means hit-call score of the fitted dose curve at least 0.9, where 1 is the maximum; inactive means score below 0.9.

How the values were obtained:
Conditions in all cases: primary human HUVEC with PBMC; actives raise or lower the signal
[1] = read-out: Monocyte Chemoattractant Protein-1 (MCP1), CCL2 (gene 6347); test: BSK_LPS_MCP1: BioMAP Diversity Plus: LPS Assay for Monocyte Chemoattractant Protein-1 (MCP1) Biomarker Activity (AID 2283081)
Method in brief: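 Values derive from bidirectional fitting against DMSO of ELISA-measured MCP-1 in a human primary endothelial and mononuclear cell co-culture, 24 h after chemical addition under LPS activation.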

[2] = BSK_LPS_PGE2: BioMAP Diversity Plus: LPS Assay for Prostaglandin E2 (PGE2) Biomarker Activity (AID 2283082);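 on AC50: secreted prostaglandin E2 measured by ELISA in LPS-stimulated co-culture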
Method in brief: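 Endpoint derived from bidirectional curve fitting versus DMSO of ELISA-measured PGE2 in LPS-stimulated human primary vascular co-culture (HUVEC with PBMC) harvested at 24 h.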

[3] = read-out: Tissue Factor, F3 (gene 2152); test: BSK_LPS_TissueFactor: BioMAP Diversity Plus: LPS Assay for Tissue Factor Biomarker Activity (AID 2283084)
Method in brief: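 Read-out: CD142 ELISA, 24 h. System: LPS-driven human endothelial/PBMC co-culture. Analysis: up- or down-signal fitted against DMSO.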

[4] = read-out: Tumor necrosis factor (Homo sapiens) (UniProt P01375); test: BSK_LPS_TNFa: BioMAP Diversity Plus: LPS Assay for Tumour Necrosis Factor alpha (TNFa) Biomarker Activity (AID 2283085)
Method in brief: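 Primary human vascular co-culture of HUVEC and PBMC; TNFa ELISA 24 h after treatment, analysed as increase or decrease relative to DMSO control.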

[5] = read-out: Vascular cell adhesion molecule 1 (VCAM1), VCAM1 (gene 7412); test: BSK_LPS_VCAM1: BioMAP Diversity Plus: LPS Assay for Vascular cell adhesion molecule 1 (VCAM1) Biomarker Activity (AID 2283086)
Method in brief: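 Primary human vascular co-culture (umbilical vein endothelium plus PBMC) stimulated with LPS received chemical; 24 h later VCAM-1 was read by ELISA. Overt cytotoxicity was assessed by sulforhodamine B staining of parallel cultures at the same time point.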

CD40, CD40 (gene 958) = test: BSK_SAg_CD40: BioMAP Diversity Plus: SAg Assay for CD40 Biomarker Activity (AID 2283088)
Method in brief: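 Endpoint derived by fitting increases or decreases versus DMSO controls. CD40 is detected by fluorescence ELISA in a human vascular co-culture of endothelium and PBMC at 24 h.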

CD69, CD69 (gene 969) = test: BSK_SAg_CD69: BioMAP Diversity Plus: SAg Assay for CD69 Biomarker Activity (AID 2283089)
Method in brief: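 ELISA, fluorescence read-out: CD69 on human umbilical vein endothelial cell + PBMC co-culture, 24 h post-dosing. Gain or loss of signal fitted bidirectionally against DMSO baseline.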

[6] = read-out: Monocyte Chemoattractant Protein-1 (MCP1), CCL2 (gene 6347); test: BSK_SAg_MCP1: BioMAP Diversity Plus: SAg Assay for Monocyte Chemoattractant Protein-1 (MCP1) Biomarker Activity (AID 2283090)
Method in brief: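 MCP-1 levels in the endothelial–PBMC SAg co-culture were quantified by ELISA at 24 h post-dosing; both increases and decreases versus DMSO scored. Cytotoxicity monitored by SRB total protein in parallel cultures.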

CD38, CD38 (gene 952) = test: BSK_SAg_CD38: BioMAP Diversity Plus: SAg Assay for CD38 Biomarker Activity (AID 2283087)
Method in brief: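 Fluorescence ELISA of cell-surface CD38 served as the read-out, with either increase or decrease fitted against DMSO controls. Cells were a human umbilical vein endothelium plus PBMC co-culture under SEB/TSST-1 stimulation, measured 24 h after dosing.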

Chain of Tumor necrosis factor (Homo sapiens) (P01375 whole entry, looked up): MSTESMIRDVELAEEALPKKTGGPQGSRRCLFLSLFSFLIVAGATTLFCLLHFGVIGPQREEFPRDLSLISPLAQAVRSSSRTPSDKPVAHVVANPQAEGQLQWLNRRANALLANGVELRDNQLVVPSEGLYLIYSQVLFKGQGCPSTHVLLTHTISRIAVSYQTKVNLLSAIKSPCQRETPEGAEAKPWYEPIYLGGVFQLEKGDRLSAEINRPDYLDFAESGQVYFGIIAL

Row | Structure (SMILES) | outcome [1] | outcome [2] | outcome [3] | outcome [4] | outcome [5] | outcome (CD40, CD40 (gene 958)) | outcome (CD69, CD69 (gene 969)) | outcome [6] | AC50 [2] | outcome (CD38, CD38 (gene 952)) | AC50 [5] | AC50 (CD40, CD40 (gene 958)) | AC50 [6] | AC50 (CD38, CD38 (gene 952))
1 | Cc1cccc(O)c1C | inactive | inactive | inactive | inactive | inactive | inactive | inactive | inactive |  |  |  |  |  | 
2 | O=C(O)[C@H](O)[C@@H](O)C(=O)O | inactive | inactive | inactive |  | inactive | inactive |  | inactive |  |  |  |  |  | 
3 | CCCCCCOC(=O)CC(CC(=O)OCCCCCC)(OC(=O)CCC)C(=O)OCCCCCC | inactive | inactive | inactive | inactive | inactive | inactive | inactive | inactive |  |  |  |  |  | 
4 | O=C(Cl)C(F)(F)C(F)(F)C(F)(F)C(=O)Cl | inactive | inactive | inactive |  | inactive | inactive |  | inactive |  |  |  |  |  | 
5 | NC(=O)N(O)[C@@H]1COc2cc(OCc3ccccc3)ccc21 | inactive |  | inactive | inactive | inactive | inactive |  | inactive | 3.45 µM (active) |  |  |  |  | 
6 | Cc1ccc(S(=O)(=O)NC(=O)NN2CCCCCC2)cc1 | inactive | inactive | inactive | inactive | inactive | inactive |  | inactive |  | inactive |  |  |  | 
7 | OCC(CO)(CO)CO | inactive | inactive | inactive |  | inactive | inactive |  | inactive |  | inactive |  |  |  | 
8 | CCc1ccc(O)c(C(C)(C)C)c1 | inactive |  | inactive |  |  |  |  |  | 25.3 µM (active) |  | 30.5 µM (active) | 36 µM (active) | 20 µM (active) | 
9 | CCCc1ccccc1 | inactive | inactive | inactive |  | inactive | inactive | inactive | inactive |  |  |  |  |  | 
10 | CCCCCCCC/C=C\CCCCCCCC(=O)OC[C@@H](O)[C@H]1OC[C@H](O)[C@H]1O | inactive | inactive | inactive |  | inactive | inactive | inactive | inactive |  |  |  |  |  | 
11 | CCCCC(CC)C(=O)OCCOCCOCCOC(=O)C(CC)CCCC (stereo unspecified) | inactive | inactive | inactive | inactive | inactive | inactive |  | inactive |  |  |  |  |  | 
12 | CCn1nc(C)c2c1C(=O)NCC(c1ccc(O)cc1)=N2 | inactive | inactive | inactive |  | inactive |  | inactive |  |  |  |  | 20 µM (active) | 4.49 µM (active) | 8.91 µM (active)
13 | C=CN1CCCC1=O | inactive | inactive | inactive |  | inactive | inactive | inactive | inactive |  | inactive |  |  |  | 
14 | CCc1cccc(CC)c1N | inactive | inactive | inactive |  | inactive | inactive | inactive | inactive |  |  |  |  |  | 
15 | CCCCCCCC1CCC(=O)O1 (stereo unspecified) | inactive | inactive | inactive |  | inactive | inactive |  | inactive |  |  |  |  |  | 
